# From PubChem
# AT treatment: candidate therapy for ataxia-telangiectasia; F2112 A-T fibroblasts, KAP-1 phosphorylation AlphaLISA; neocarzinostatin DNA damage 30 min before lysis; Potency, µM (titrated, usually from 57.5 µM), for the others: top-dose activation, most hits filed as activators; actives 0.19% (n = 320,000); further: potency means the concentration at half of the fitted maximal effect; % of control where 0% means no effect; nearly all actives have a fitted effect of over 45% in size
#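 ATM-like activity read as KAP-1 phosphorylation via AlphaLISA donor/acceptor antibody pairs after lysis and 6 hr at 25C. Cells were ATM-null patient fibroblasts (F2112, hTERT), dosed 60 min, then exposed to the DSB inducer NCS for 30 min.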
# CCT chaperon mod: cytosolic chaperonin activity modulation | purified chaperonin ATPase assay, HTRF ADP detection, 30 min | actives 0.3% (n = 360,000) | activity change, % (no concentration beside the values), hits read low; in the data active means activity change below about -30%; further: on the % scale 0 is the no-effect control and ±100 the full control effect
#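 We incubate TRiC, 40 or 20 nM final, with library compounds at 76 uM and 10 uM ATP for 30 min at 37 °C. ADP formed is detected with Transcreener HTRF reagents after 30 min at room temperature.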
# TCR activator: activators of T cell receptors | Potency, µM (titrated, usually from 9.22 µM), for inactives: at the highest dose activation of IL-2 secretion, most hits filed as activators | primary human leukocytes, anti-CD3, IL-2 HTRF, 48 h | 330,000 tested, under 10 active; further: % of control where 0% means no effect
#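 Primary human leukocytes incubated 48 hr with anti-CD3 beads plus compound, without co-stimulation. Secreted IL-2 measured by HTRF (europium cryptate/d2 anti-IL-2 pair, 320 nm excitation, 665 nm emission).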
# Nrf2 inh: blocks Nrf2 signaling; AID 504444; A549 ARE-Fluc reporter, luciferase luminescence, 18-24 h; actives 2.1% (n = 360,000); Potency, µM (titrated, usually from 46 µM), for inactives: top-dose activity change, negative = inhibition, actives largely listed as inhibitors; further: potency means the concentration at half of the fitted maximal effect; on the % scale 0 is the no-effect control and ±100 the full control effect; nearly all actives have a fitted effect of over 60% in size
#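 Cells were seeded and rested 2 h, then exposed to compounds for 18-24 h. CellTiter-Fluor was read first as a viability measure. BugLite was added 15 min before the final luminescent read of ARE-luciferase activity in A549 cells.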
# A549 viability: counter-screen for Nrf2 inhibitors: cytotoxicity in A549 cells | A549 ARE-Fluc cells, CellTiter-Fluor viability, 18-24 h | AID 504648 | Potency, µM (top dose mostly 46 µM), inactives show at the highest dose activity change, negative = cytotoxicity, most hits filed as inhibitors | actives 0.16% (n = 390,000); further: potency means the concentration at half of the fitted maximal effect; on the % scale 0 is the no-effect control and ±100 the full control effect
#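 Cytotoxicity counterscreen: CellTiter-Fluor fluorescence was measured in A549 ARE_Fluc cells after 18-24 h of compound exposure in a concentration series. The subsequent BugLite luminescent read reports ARE-luciferase activity.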
# Nrf2 ARE act: activators of Nrf2 (ARE) signaling | AREc32 ARE-luciferase reporter (MCF7-derived line), luminescence, 24 h | Potency, µM (highest dose often 46.1 µM), for the others: top-dose activation, most hits filed as activators | actives 0.31% (n = 410,000); further: potency means the concentration at half of the fitted maximal effect; % of control where 0% means no effect; nearly all actives have a fitted effect of over 65% in size
#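 AREc32 cells carrying an ARE-driven firefly luciferase, 1000 cells/well in OPTI-MEM with 5% FBS, dosed after overnight attachment and incubated 24 hr at 37 deg C. Steady-Glo luminescence read after 30 min at RT.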
# The depositor's hits bear a star; ? = inconclusive; . = not tested or not shown; [ ] = dose if it differs, or a comment. Rows were chosen to be rich in hits. Some 2.6% of all compounds tested hit in one or more screens of this group. Unless noted, the call rests on the fitted dose curve; in most records, active means well fitted curve in the direction sought with a large enough effect; inconclusive means small, poorly fitted or top-dose-only effect, or another doubt; inactive means no such curve, though single readings can be large; an effect the other way counts as inactive or inconclusive.
SMILES,AT treatment,CCT chaperon mod,TCR activator,Nrf2 inh,A549 viability,Nrf2 ARE act
COC(=O)C1=C(c2ccccc2)c2ccccc2S(=O)(=O)N1CC(=O)Nc1cc(C)ccc1C,.,.,.,2%,-2%,0%
Cc1ccc(NC(=O)c2cc3c(=O)n(Cc4ccco4)ccc3nc2C)cc1C,.,.,.,?,15%,22%
Cc1nn(CCc2nn[nH]n2)c2nc(-c3ccc(Br)cc3)cc(C(F)(F)F)c12,3%,0,4%,21µM*,?,0%
Cc1nn(C)c(C)c1CNC(=O)c1cnn2c1NC(c1ccccc1)CC2C(F)(F)F (stereo not given),2%,-1,.,1%,-4%,0%
Cn1c(CSc2nc3ccc(Br)cc3[nH]2)nc2ccccc21,12%,-7,14%,21µM*,?,3%
COc1ccc(CCNC(=O)CCc2cn(Cc3ccc(C)cc3)c3ccccc23)cc1OC,.,.,.,-14%,-1%,4%
Cc1ccccc1OCC(=O)NCC(=O)OCc1cccc2ccccc12,.,.,.,-2%,0%,.
O=[N+]([O-])c1nn(-c2ccccc2)n(O)c1=NC1CCN(Cc2ccccc2)CC1,4%,-2,0%,12%,18µM*,-1%
COc1ccccc1C1CN(c2ccccc2)N=C1c1cccs1 (stereo not given),27%,-1,-4%,-9%,?,12%
COc1ccccc1C(=O)Nc1nc2cc3c(cc2s1)OCCO3,8%,-1,-5%,12%,-2%,8%
COc1ccc(C(O)c2nccc3cc(OC)c(OC)cc23)cc1OC (stereo not given),1%,-1,0%,21µM*,-14%,2%
COc1ccc2[nH]cc(/C=C/c3cc[n+](C)cc3)c2c1,6%,1,9%,10µM*,?,6%
COc1ccc(CCNC(=O)c2ccc3nc(-c4ccco4)c(-c4ccco4)nc3c2)cc1OC,-3%,0,-3%,23µM*,-19%,3%
O=C(NNC(=O)c1cccc(Br)c1)Nc1ccc(Cl)cc1,28µM*,-1,-2%,2%,-6%,2%
Cc1ccc(NC(=O)CSc2n[nH]c(-c3ccc(F)cc3)n2)cc1F,.,.,.,.,-8%,4%
CN1CCN(C(=O)CCCN2C(=O)/C(=C/c3cccc(Br)c3)SC2=S)CC1,-7%,1,-6%,?,?,13µM*
Cc1cc(C2=NNC(=NC3CC3)SC2)c(C)n1-c1ccccc1,-7%,-2,3%[46.1 µM],6.5µM*,0%,-3%
CCOC(=O)c1c(NC(=O)c2cccs2)sc2c1CCCC2,-1%,1,2%,-7%,?,-1%
Clc1cccc(-c2ccc(CNCc3ccccn3)o2)c1,-4%,0,2%,3%,6%,2%
O=C1CCc2cc(S(=O)(=O)Nc3cccc(B(O)O)c3)ccc2N1,.,.,.,?,-6%,.
CCCc1cc(N2CCN(c3ccccc3F)CC2)n2cnnc2n1,.,.,.,16µM*,-13%,-1%
CN(CC1CCOCC1)C(=O)CC1C(=O)NCCN1Cc1ccc(Cl)c(F)c1 (stereo not given),44%,-42*,1%,-12%,-2%,0%
OC(COc1ccc(OCC(O)CN2CCCCCC2)cc1)CN1CCCCCC1 (stereo not given),-7%,0,-2%,.,2.6µM*,-1%
O=C(Cn1cccc1C(=O)c1ccccc1)NCCCc1ccccc1,5%,-3,3%,-9%,2%,-1%
COc1ccc(C(=O)CC2(O)C(=O)N(CCc3ccccc3)c3ccc(Br)cc32)cc1OC (stereo not given),.,.,.,23µM*,?,6%
SMILES,AT treatment,CCT chaperon mod,TCR activator,Nrf2 inh,A549 viability,Nrf2 ARE act
CCOC(=O)c1noc2nc(C)n(CC(=O)Nc3ccc(OC)c(Cl)c3)c(=O)c12,.,.,.,.,8%,-1%
COc1ccc(Cn2c(SCc3ccc(C(=O)NC4CCCCC4)cc3)nc3cccnc32)cc1,.,.,.,18µM*,?,5%
O=C(NCc1ccc(OC(F)(F)F)cc1)C1CC(c2cccc(F)c2)=NO1 (stereo not given),26%,1,1%,4%,1%,0%
CC(C)c1ccc(NC(=O)CCS(=O)(=O)c2ccc(Br)s2)cc1,.,.,.,26µM*,-2%,6%
COC(=O)CSc1nc2c(cnn2-c2ccc(F)cc2)c(=O)[nH]1,-8%,-32*,-4%,-16%,-1%,-1%
COc1ccccc1N1C(=O)N(C(C)=O)C2C1Nc1ccccc1N2C (stereo not given),-7%,0,4%,?,12µM*,-3%
CC(C)(C)NC(=O)c1ccc2c(c1)C1C3CCC(C3)C1C(c1ccccc1)N2 (stereo not given),-1%,-1,1%[46.1 µM],-3%,12%,0%
Cc1cc(C)c(S(=O)(=O)NCCc2ccncc2)c(C)c1,13%,1,-3%,-28%,-3%,0%
O=S(=O)(c1ccccc1Cl)N1CCCC(c2nc(-c3cccnc3)no2)C1 (stereo not given),6%,2,.,26µM*,4%,2%
Cc1cccc(C)c1OCC(=O)N/N=C/C=C/c1ccco1,2%,-5,4%,3%,-5%,1.6µM*
CCN(CC)C(=O)c1cc(-c2ccc(Cl)cc2)on1,.,.,.,22%,6%,4%
Cc1cc(C)c(S(=O)(=O)N2CCN(S(=O)(=O)N3CCC(C)CC3)CC2)c(C)c1,-5%,-49*,8%,9%,5%,0%
COc1cccc(CNC(=O)CN2CCC(c3nc4ccc(C)cc4[nH]3)CC2)c1,11%,-1,-5%,16µM*,0%,0%
CCOC(=O)c1c(NC(=O)CN2C(=O)NC3(CCCCC3C)C2=O)sc(C)c1CC (stereo not given),0%,0,-1%,?,-10%,3%
CC(=O)c1cc(NC(=O)c2ccccc2)c(=O)oc1C,0%,-1,3%,3%,-5%,13µM*
COc1ccc(N2CC(NC(=O)C3CCCC3)CC2=O)cc1 (stereo not given),.,.,.,.,8%,0%
CCCn1c2ccccc2c2cnn(CC(=O)Nc3cccc(C(=O)OCC)c3)c(=O)c21,.,.,.,2%,9%,0%
Cc1cccc(-c2nnc(SCCC(=O)O)o2)c1,.,.,.,1.5µM*,2%,-4%
